Source: the supplement of paper PMC8728848
The sample as a whole holds a higher share of the strongest signals than the screen did.

Tests used:
Assay in all cases: glycan array binding signal (z-score within array); higher = stronger binding
Details in all cases: glycan notation: IUPAC condensed, linker removed
[1] = target: Fuc(a1-2)Gal(b1-3)GalNAc(a1-3)[Fuc(a1-2)]Gal(b1-4)GlcNAc
In short: (§1)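 Glycan array data were curated from 3228 arrays in the Consortium for Functional Glycomics database and kept only where the protein sequence was available. Glycan names were converted to IUPAC-condensed notation, and columns mapping to the same glycan were averaged. The binding signal is a within-array Z-score, averaged across arrays of the same protein sequence at different concentrations or buffers and across linkers. Negative Z-scores can be read as non-binding.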

[2] = target: Fuc(a1-2)[Gal(a1-3)]Gal(b1-3)GlcNAc(b1-2)Man(a1-3)[Fuc(a1-2)[Gal(a1-3)]Gal(b1-3)GlcNAc(b1-2)Man(a1-6)]Man(b1-4)GlcNAc(b1-4)GlcNAc
In short: as §1

[3] = target: Fuc(a1-2)[Gal(a1-3)]Gal(b1-4)Glc
In short: as §1

[4] = target: Fuc(a1-2)[Gal(a1-3)]Gal(b1-4)GlcNAc
In short: as §1

[5] = target: Fuc(a1-2)[Gal(a1-3)]Gal(b1-4)GlcNAc(b1-2)Man(a1-3)[Fuc(a1-2)[Gal(a1-3)]Gal(b1-4)GlcNAc(b1-2)Man(a1-6)]Man(b1-4)GlcNAc(b1-4)GlcNAc
In short: as §1

[6] = target: Fuc(a1-2)[GalNAc(a1-3)]Gal(b1-3)GlcNAc(b1-2)Man(a1-3)[Fuc(a1-2)[GalNAc(a1-3)]Gal(b1-3)GlcNAc(b1-2)Man(a1-6)]Man(b1-4)GlcNAc(b1-4)GlcNAc
In short: as §1

[7] = target: Fuc(a1-2)[GalNAc(a1-3)]Gal(b1-3)GlcNAc(b1-3)GalNAc
In short: as §1

[8] = target: Fuc(a1-2)[GalNAc(a1-3)]Gal(b1-4)GlcNAc(b1-2)Man(a1-3)[Fuc(a1-2)[GalNAc(a1-3)]Gal(b1-4)GlcNAc(b1-2)Man(a1-6)]Man(b1-4)GlcNAc(b1-4)[Fuc(a1-6)]GlcNAc
In short: as §1

[9] = target: Fuc(a1-2)[GalNAc(a1-3)]Gal(b1-4)GlcNAc(b1-3)Gal(b1-4)GlcNAc
In short: as §1

[10] = target: Fuc(a1-2)[GalNAc(a1-3)]Gal(b1-4)GlcNAc(b1-3)Gal(b1-4)GlcNAc(b1-3)Gal(b1-4)GlcNAc
In short: as §1

[11] = target: Fuc(a1-2)[GalNAc(a1-3)]Gal(b1-4)GlcNAc(b1-3)[Fuc(a1-2)[GalNAc(a1-3)]Gal(b1-4)GlcNAc(b1-6)]GalNAc
In short: as §1

[12] = target: Fuc(a1-2)[GalNAc(a1-3)]Gal(b1-4)[Fuc(a1-3)]GlcNAc(b1-3)GalNAc
In short: as §1

[13] = target: Fuc(a1-3)[Gal3S(b1-4)]GlcNAc
In short: as §1

Gal(b1-3)Gal(b1-4)GlcNAc = target: Gal(b1-3)Gal(b1-4)GlcNAc
In short: as §1

[14] = target: Gal(b1-3)GalNAc(a1-3)[Fuc(a1-2)]Gal(b1-4)Glc
In short: as §1

[15] = target: Gal(b1-3)GalNAc(a1-3)[Fuc(a1-2)]Gal(b1-4)GlcNAc
In short: as §1

[16] = target: Gal(b1-3)GlcNAc(b1-3)Gal(b1-4)GlcNAc(b1-3)Gal(b1-4)GlcNAc(b1-2)[Gal(b1-3)GlcNAc(b1-3)Gal(b1-4)GlcNAc(b1-3)Gal(b1-4)GlcNAc(b1-6)]Man(a1-6)[Gal(b1-3)GlcNAc(b1-3)Gal(b1-4)GlcNAc(b1-3)Gal(b1-4)GlcNAc(b1-2)Man(a1-3)]Man(b1-4)GlcNAc(b1-4)[Fuc(a1-6)]GlcNAc
In short: as §1

[17] = target: Gal(b1-3)GlcNAc(b1-3)Gal(b1-4)GlcNAc(b1-6)[Gal(b1-3)GlcNAc(b1-3)]Gal(b1-4)Glc
In short: as §1

[18] = target: Gal(b1-3)[Fuc(a1-4)]GlcNAc(b1-2)Man(a1-3)[Gal(b1-3)[Fuc(a1-4)]GlcNAc(b1-2)Man(a1-6)]Man(b1-4)GlcNAc(b1-4)[Fuc(a1-6)]GlcNAc
In short: as §1

[19] = target: Gal(b1-4)GlcNAc(b1-2)Man(a1-3)[GlcNAc(b1-2)Man(a1-6)]Man(b1-4)GlcNAc(b1-4)GlcNAc
In short: as §1

[20] = target: Gal(b1-4)GlcNAc(b1-3)Gal(b1-4)GlcNAc(b1-2)Man(a1-3)[Gal(b1-4)GlcNAc(b1-3)Gal(b1-4)GlcNAc(b1-2)Man(a1-6)]Man(b1-4)GlcNAc(b1-4)[Fuc(a1-6)]GlcNAc
In short: as §1

[21] = target: Gal(b1-4)GlcNAc(b1-3)Gal(b1-4)GlcNAc(b1-3)Gal(b1-4)GlcNAc(b1-3)Gal(b1-4)GlcNAc(b1-2)Man(a1-3)[Gal(b1-4)GlcNAc(b1-3)Gal(b1-4)GlcNAc(b1-3)Gal(b1-4)GlcNAc(b1-3)Gal(b1-4)GlcNAc(b1-2)Man(a1-6)]Man(b1-4)GlcNAc(b1-4)[Fuc(a1-6)]GlcNAc
In short: as §1

Gal3S(b1-4)Glc6S = target: Gal3S(b1-4)Glc6S
In short: as §1

GalNAc4S6S(b1-4)GlcNAc = target: GalNAc4S6S(b1-4)GlcNAc
In short: as §1

GlcA(b1-3)GlcNAc = target: GlcA(b1-3)GlcNAc
In short: as §1

[22] = target: GlcNAc(b1-2)[GlcNAc(b1-4)]Man(a1-3)[GlcNAc(b1-4)][GlcNAc(b1-2)[GlcNAc(b1-6)]Man(a1-6)]Man(b1-4)GlcNAc(b1-4)[Fuc(a1-6)]GlcNAc
In short: as §1

[23] = target: GlcNAc(b1-2)[GlcNAc(b1-6)]Man(a1-6)[GlcNAc(b1-2)Man(a1-3)]Man(b1-4)GlcNAc(b1-4)GlcNAc
In short: as §1

[24] = target: GlcNAc(b1-3)Gal(b1-3)GalNAc
In short: as §1

[25] = target: GlcNAc(b1-3)Gal(b1-4)GlcNAc(b1-3)Gal(b1-4)GlcNAc(b1-3)Gal(b1-4)GlcNAc(b1-3)Gal(b1-4)GlcNAc(b1-2)Man(a1-3)[GlcNAc(b1-3)Gal(b1-4)GlcNAc(b1-3)Gal(b1-4)GlcNAc(b1-3)Gal(b1-4)GlcNAc(b1-3)Gal(b1-4)GlcNAc(b1-2)Man(a1-6)]Man(b1-4)GlcNAc(b1-4)[Fuc(a1-6)]GlcNAc
In short: as §1

[26] = target: GlcNAc(b1-3)Gal(b1-4)GlcNAc(b1-3)Gal(b1-4)GlcNAc(b1-3)Gal(b1-4)GlcNAc(b1-3)Gal(b1-4)GlcNAc(b1-2)[GlcNAc(b1-3)Gal(b1-4)GlcNAc(b1-3)Gal(b1-4)GlcNAc(b1-3)Gal(b1-4)GlcNAc(b1-3)Gal(b1-4)GlcNAc(b1-6)]Man(a1-6)[GlcNAc(b1-3)Gal(b1-4)GlcNAc(b1-3)Gal(b1-4)GlcNAc(b1-3)Gal(b1-4)GlcNAc(b1-3)Gal(b1-4)GlcNAc(b1-2)Man(a1-3)]Man(b1-4)GlcNAc(b1-4)[Fuc(a1-6)]GlcNAc
In short: as §1

B1: CvGal2 (Crassostrea virginica) (protein)
chain: MGSSHHHHHHSSGLVPRGSHMRIREAGKRKDTTKVYQIPDGLFPGQQVMLRGRVPWGSKSFSINFSATPRMGEGDILFHLNPRPSEGVCIRNALLNGSWGAEEKWQPYFPFDDGRSFSVKIEVTNDAFRTFVNGRPFVDFLHRTDFRAGKYLTLREGAEYYDVIFQSKPNIPLTTAIHNGMRIGKTIRIRGMCTAQDGFAINFNDNRNNIYFHFNARPAQRTVVRNSYFGSWGNEETAISKEFPFYPFLYFYASFVCMEDKFAVYVNDEHFIDFAHRGNPNNISVLQIKGSVNVLDTECLEPMGEDAMTEVDSGLENGDLFVLNGLMTERGKTFAVNFLNGFTENDDIALHFNPRKSTGEVVLNSRYGGAWQSEEKVALPGVFWSNRPLQVKVETKRNKFKIYVNGVDLAKYKIRGNVEDVHAVQVKGDVFLLETLLLKRLMKPVWERLTGGIRPGTWVTLQGTPKKNWQQFVVNFALDDTLDGDIAFHFNVRRGARQVVRNHRQSGAWGREETVTPFFAFDSEATFEIVFFVKEEKFLIYFNGKLFFEFVHRVPVERITHIYMDGDCNFYEPEVVI
glycan array binding signal (z-score) [1]: 4.44 | glycan array binding signal (z-score) [2]: 5.23 | glycan array binding signal (z-score) [3]: 4.03 | glycan array binding signal (z-score) [4]: 2.16 | glycan array binding signal (z-score) [5]: 7.14 | glycan array binding signal (z-score) [6]: 4.12 | glycan array binding signal (z-score) [7]: 0.97 | glycan array binding signal (z-score) [8]: 3.72 | glycan array binding signal (z-score) [9]: 3.77 | glycan array binding signal (z-score) [10]: 4.33 | glycan array binding signal (z-score) [11]: 6.77 | glycan array binding signal (z-score) [12]: -0.333 | glycan array binding signal (z-score) [13]: -0.329 | glycan array binding signal (z-score) (Gal(b1-3)Gal(b1-4)GlcNAc): 0.538 | glycan array binding signal (z-score) [14]: 3.35 | glycan array binding signal (z-score) [15]: 4.05 | glycan array binding signal (z-score) [16]: 2.77 | glycan array binding signal (z-score) [17]: 4.4 | glycan array binding signal (z-score) [18]: -0.33 | glycan array binding signal (z-score) [19]: -0.329 | glycan array binding signal (z-score) [20]: -0.175 | glycan array binding signal (z-score) [21]: -0.126 | glycan array binding signal (z-score) (Gal3S(b1-4)Glc6S): 0.689 | glycan array binding signal (z-score) (GalNAc4S6S(b1-4)GlcNAc): -0.33 | glycan array binding signal (z-score) (GlcA(b1-3)GlcNAc): -0.318 | glycan array binding signal (z-score) [22]: -0.32 | glycan array binding signal (z-score) [23]: -0.338 | glycan array binding signal (z-score) [24]: -0.316 | glycan array binding signal (z-score) [25]: -0.163 | glycan array binding signal (z-score) [26]: 0.428
